Results filed as inconclusive are left out. A call without a number means that no potency is given here. A number with no mark means an inactive call. Activity calls are given as the source filed them. Unless noted, the call rests on the fitted dose curve; in most records, active means well fitted curve in the direction sought with a large enough effect; inconclusive means small, poorly fitted or top-dose-only effect, or another doubt; inactive means no such curve, though single readings can be large; an effect the other way counts as inactive or inconclusive.

Sequence of Peroxisome proliferator-activated receptor gamma (Homo sapiens) (P37231 whole entry, looked up): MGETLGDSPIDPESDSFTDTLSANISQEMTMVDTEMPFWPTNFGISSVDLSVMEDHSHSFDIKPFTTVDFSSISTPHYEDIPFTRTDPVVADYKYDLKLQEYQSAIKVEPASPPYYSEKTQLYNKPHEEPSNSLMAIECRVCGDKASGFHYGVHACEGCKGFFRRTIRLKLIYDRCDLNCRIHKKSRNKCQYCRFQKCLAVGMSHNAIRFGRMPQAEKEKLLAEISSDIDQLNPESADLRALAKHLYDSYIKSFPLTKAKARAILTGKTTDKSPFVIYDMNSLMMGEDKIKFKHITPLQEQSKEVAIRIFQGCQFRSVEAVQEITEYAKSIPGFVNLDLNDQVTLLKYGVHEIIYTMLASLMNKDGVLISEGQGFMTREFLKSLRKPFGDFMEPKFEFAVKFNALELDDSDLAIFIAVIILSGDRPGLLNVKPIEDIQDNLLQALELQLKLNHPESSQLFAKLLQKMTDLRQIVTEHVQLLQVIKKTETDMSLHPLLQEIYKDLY

System in one assay: not listed separately
Nature of the assay: qHTS assay to identify small molecule that activate the aryl hydrocarbon receptor (AhR) signaling pathway - cell viability counter screen (AID 743086; active means well fitted curve in the direction sought with a large enough effect in the repeat runs; an effect the other way counts as inactive or inconclusive; further: nearly all actives have a fitted effect of over 45% in size; further: potency means the concentration at half of the fitted maximal effect). The conditions noted are these: HepG2-AhR-luc viability, CellTiter-Fluor, 24 h; series mostly up to 70.3 µM. Put shortly: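 Cytotoxicity counter screen: CellTiter-Fluor signal (30 min, 37 C) in 4000 HepG2 cells/well carrying the DRE-luciferase reporter, following 24 h compound exposure at 37 C.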
A general note: In qHTS, concentration-response curves come from the screen itself.
`CCOC(=O)C1=C[C@@H](OC(CC)CC)[C@H](NC(C)=O)[C@@H](N)C1`: the Potency result was “inactive”.
As to `CC[N+](C)(C)Cc1ccccc1Br`, the Potency entry was “inactive”.
The same measure, in the same setting: the figure for `CCCCCCOc1ccc(C(=N)N(CCCC)CCCC)c2ccccc12` is 18.8 µM (active).
Same read-out and setting: with `CCc1ccc(S(=O)(=O)O)cc1` the entry was “inactive”; with `C[C@]12CCC(=O)C=C1CC[C@@H]1[C@@H]2[C@@H](O)C[C@@]2(C)[C@H]1CC[C@]2(O)C(=O)COP(=O)(O)O`, “inactive”; with `COC(=O)[C@H]1[C@H]2C[C@@H]3c4[nH]c5ccccc5c4CCN3C[C@H]2C[C@@H](OC(=O)c2cc(OC)c(OC)c(OC)c2)[C@@H]1OC`, “inactive”.
Take `CCC(=O)OCC(=O)[C@@]1(OC(=O)CC)[C@H](C)C[C@H]2[C@H]3[C@H]([C@@H](O)C[C@@]21C)[C@@]1(C)C=CC(=O)C=C1C[C@H]3Cl`: the Potency entry is “inactive”.

The next assay concerns the target Peroxisome proliferator-activated receptor gamma (Homo sapiens) (UniProt P37231). Nature of the assay: qHTS assay to identify small molecule agonists of the peroxisome proliferator-activated receptor gamma (PPARg) signaling pathway (AID 743094; active means well fitted activation curve with a large enough effect in the signal ratio in the repeat runs, not every such curve was filed as active; the % refers to the signal ratio). The conditions noted are these: HEK293H PPARg-UAS-bla, beta-lactamase FRET ratio, 17 h; series mostly up to 57 µM. Put shortly:
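GeneBLAzer PPARg UAS-bla HEK293H cells were plated, rested 5 h, then exposed to compounds for 17 h at 37C. Beta-lactamase activity was read by LiveBLAzer B/G FRET substrate fluorescence after 1 h at room temperature.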
As for `CO[C@@H]1[C@@H](O[C@@H]2O[C@H](C)[C@@H](O[C@H]3C[C@@](C)(O)[C@@H](O)[C@H](C)O3)[C@H](N(C)C)[C@H]2O)[C@@H](CC=O)C[C@@H](C)[C@@H](O[C@@H]2CC[C@H](N(C)C)[C@@H](C)O2)/C=C/C=C/C[C@@H](C)OC(=O)C[C@H]1O`, the Potency result is “inactive”.
On the same count and under the same terms, the entry for `CC(C)CN(C[C@@H](O)[C@H](Cc1ccccc1)NC(=O)O[C@@H]1CCOC1)S(=O)(=O)c1ccc(N)cc1` is “inactive”; for `CCC(=O)NCCC1CCc2ccc3c(c21)CCO3` (stereo not drawn) it is “inactive”.
Still for that read-out and setting: the entry for `CC(C(=O)O)c1ccc(N2Cc3ccccc3C2=O)cc1` (stereo not drawn) is “inactive”; for `CC[C@@H]1/C=C(\C)C[C@H](C)C[C@H](OC)[C@H]2O[C@@](O)(C(=O)C(=O)N3CCCC[C@H]3C(=O)O[C@H](/C(C)=C/[C@@H]3CC[C@@H](Cl)[C@H](OC)C3)[C@H](C)[C@@H](O)CC1=O)[C@H](C)C[C@@H]2OC` it is “inactive”.
The same measure, in the same setting: with `O=C(O)[C@H](CC(=O)N1C[C@H]2CCCC[C@H]2C1)Cc1ccccc1` the entry was “inactive”; with `COC(=O)[C@H]1[C@H]2C[C@@H]3c4[nH]c5cc(OC)ccc5c4CCN3C[C@H]2C[C@@H](OC(=O)/C=C/c2cc(OC)c(OC)c(OC)c2)[C@@H]1OC`, “inactive”; with `NC(=O)Oc1ccc(Cc2ccccc2)cc1`, “inactive”.
Regarding `CC(C)(CO)[C@@H](O)C(=O)NCCC(=O)NCCSSCCNC(=O)CCNC(=O)[C@H](O)C(C)(C)CO`, the Potency entry is “inactive”.
With `C#C[C@]1(O)CC[C@H]2[C@@H]3CCC4=C(CCC(=O)C4)[C@H]3CC[C@@]21C`, the Potency result was “inactive”.
Same read-out and setting: the entry for `COCC(=O)Nc1cc(Sc2ccccc2)ccc1N=C(NC(=O)OC)NC(=O)OC` is “inactive”.
Still for that read-out and setting: the entry for `COc1ccc2c(c1)N(C[C@H](C)CN(C)C)c1ccccc1S2` is “inactive”.
The same measure, in the same setting: with `COc1ccc2c(=O)c(C)c(-c3ccccc3)oc2c1CN(C)C` the entry was “inactive”; with `CN1C(=O)CN2CCc3ccccc3C2c2cc(Cl)ccc21` (stereo not drawn), “inactive”.
Consider `CCSc1ccc2c(c1)N(CCCN1CCN(C)CC1)c1ccccc1S2`, for which the Potency entry is “inactive”.
Consider `CC(C)c1nc(N(C)S(C)(=O)=O)nc(-c2ccc(F)cc2)c1/C=C/C(O)CC(O)CC(=O)O` (stereo not drawn), for which the Potency entry was “inactive”.
Still for that read-out and setting: with `CCC[C@@H]1C[C@@H](C(=O)N[C@@H]([C@H]2O[C@H](SC)[C@H](O)[C@@H](O)[C@H]2O)[C@H](C)Cl)N(C)C1` the entry was “inactive”; with `CCOC(=O)C1=C[C@@H](OC(CC)CC)[C@H](NC(C)=O)[C@@H](N)C1`, “inactive”.
Same read-out and setting: with `CC[N+](C)(C)Cc1ccccc1Br` the entry was “inactive”; with `CCc1ccc(S(=O)(=O)O)cc1`, “inactive”.
Turning to `CC(C)C(=O)OCC(=O)[C@@]12O[C@H](C3CCCCC3)O[C@@H]1C[C@H]1[C@@H]3CCC4=CC(=O)C=C[C@]4(C)[C@H]3[C@@H](O)C[C@@]12C`, the Potency entry is “inactive”.
Still for that read-out and setting: with `C[C@]12CCC(=O)C=C1CC[C@@H]1[C@@H]2[C@@H](O)C[C@@]2(C)[C@H]1CC[C@]2(O)C(=O)COP(=O)(O)O` the entry was “inactive”; with `CCC(=O)OCC(=O)[C@@]1(OC(=O)CC)[C@H](C)C[C@H]2[C@H]3[C@H]([C@@H](O)C[C@@]21C)[C@@]1(C)C=CC(=O)C=C1C[C@H]3Cl`, “inactive”.

System in another assay: not listed separately
Nature of the assay: qHTS assay to identify small molecule phospholipidosis (PLD) inducers (AID 1259344). Further: potency means the concentration at half of the fitted maximal effect. The note with it: HepG2 phospholipidosis, LipidTOX Red imaging, 24 h; series mostly up to 38.3 µM. In outline:
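Fluorescent phospholipid staining (LipidTOX Red) measured by automated microscopy in fixed HepG2 cells after 24 h treatment; nuclei counterstained with Hoechst 33342; amiodarone as reference inducer.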
On to `O=C1/C(=C\c2cccs2)CCC/C1=C\c1cccs1`, for which the Potency entry is “inactive”.
On the same count and under the same terms, the entry for `CO[C@@H]1[C@@H](O[C@@H]2O[C@H](C)[C@@H](O[C@H]3C[C@@](C)(O)[C@@H](O)[C@H](C)O3)[C@H](N(C)C)[C@H]2O)[C@@H](CC=O)C[C@@H](C)[C@@H](O[C@@H]2CC[C@H](N(C)C)[C@@H](C)O2)/C=C/C=C/C[C@@H](C)OC(=O)C[C@H]1O` is “inactive”; for `CC(C)CN(C[C@@H](O)[C@H](Cc1ccccc1)NC(=O)O[C@@H]1CCOC1)S(=O)(=O)c1ccc(N)cc1` it is “inactive”; for `CCC(=O)NCCC1CCc2ccc3c(c21)CCO3` (stereo not drawn) it is “inactive”.
Still for that read-out and setting: the entry for `CC(C(=O)O)c1ccc(N2Cc3ccccc3C2=O)cc1` (stereo not drawn) is “inactive”.
Same read-out and setting: the entry for `CC[C@@H]1/C=C(\C)C[C@H](C)C[C@H](OC)[C@H]2O[C@@](O)(C(=O)C(=O)N3CCCC[C@H]3C(=O)O[C@H](/C(C)=C/[C@@H]3CC[C@@H](Cl)[C@H](OC)C3)[C@H](C)[C@@H](O)CC1=O)[C@H](C)C[C@@H]2OC` is “inactive”; for `O=C(O)[C@H](CC(=O)N1C[C@H]2CCCC[C@H]2C1)Cc1ccccc1` it is “inactive”.
Regarding `CC[C@@H](C(=O)[C@@H](C)[C@@H](O)[C@H](C)[C@@H]1O[C@@H]([C@@H](CC)C(=O)O)CC[C@@H]1C)[C@H]1O[C@]2(C=C[C@@H](O)[C@]3(CC[C@@](C)([C@H]4CC[C@](O)(CC)[C@H](C)O4)O3)O2)[C@H](C)C[C@@H]1C`, the Potency result is “inactive”.
On to `COC(=O)[C@H]1[C@H]2C[C@@H]3c4[nH]c5cc(OC)ccc5c4CCN3C[C@H]2C[C@@H](OC(=O)/C=C/c2cc(OC)c(OC)c(OC)c2)[C@@H]1OC`, for which the Potency result was “inactive”.
The same measure, in the same setting: the entry for `COc1cc([C@@H]2c3cc4c(cc3C(O[C@@H]3O[C@@H]5COC(c6cccs6)O[C@H]5[C@H](O)[C@H]3O)C3COC(=O)[C@@H]32)OCO4)cc(OC)c1O` (stereo partly drawn) is “inactive”; for `CC(C)CN(C[C@@H](OP(=O)(O)O)[C@H](Cc1ccccc1)NC(=O)O[C@H]1CCOC1)S(=O)(=O)c1ccc(N)cc1` it is “inactive”.
As for `Cc1cc(O)c2c(c1)O[C@@]1(C)CC[C@H]3C(C)(C)CCCC34CO[C@@H]2[C@H]41` (stereo partly drawn), the Potency result was “inactive”.
The same measure, in the same setting: with `NC(=O)Oc1ccc(Cc2ccccc2)cc1` the entry was “inactive”; with `CC(C)(CO)[C@@H](O)C(=O)NCCC(=O)NCCSSCCNC(=O)CCNC(=O)[C@H](O)C(C)(C)CO`, “inactive”; with `C#C[C@]1(O)CC[C@H]2[C@@H]3CCC4=C(CCC(=O)C4)[C@H]3CC[C@@]21C`, “inactive”.
Still for that read-out and setting: with `COCC(=O)Nc1cc(Sc2ccccc2)ccc1N=C(NC(=O)OC)NC(=O)OC` the entry was “inactive”.
As for `COc1ccc2c(c1)N(C[C@H](C)CN(C)C)c1ccccc1S2`, the Potency is 8.91 µM (active).
Same read-out and setting: the entry for `COc1ccc2c(=O)c(C)c(-c3ccccc3)oc2c1CN(C)C` is “inactive”; for `CN1C(=O)CN2CCc3ccccc3C2c2cc(Cl)ccc21` (stereo not drawn) it is “inactive”; for `CCSc1ccc2c(c1)N(CCCN1CCN(C)CC1)c1ccccc1S2` it is “inactive”.
On the same count and under the same terms, with `S=C1SCN(Cc2ccccc2)CN1Cc1ccccc1` the entry was “inactive”; with `CN(C)C=Nc1c(I)cc(I)c(CCC(=O)O)c1I`, “inactive”.
On to `CC(=O)[C@]1(O)Cc2c(O)c3c(c(O)c2[C@@H](O[C@H]2C[C@H](N)[C@H](O)[C@H](C)O2)C1)C(=O)c1c(O)cccc1C3=O`, for which the PLD induction was -0.0504% [at 7.66 µM].
Regarding `CCOC(=O)Oc1c(OC)cc(C(=O)O[C@@H]2C[C@@H]3CN4CCc5c([nH]c6cc(OC)ccc56)[C@H]4C[C@@H]3[C@H](C(=O)OC)[C@H]2OC)cc1OC`, the Potency entry was “inactive”.
The same measure, in the same setting: the entry for `COC(=O)C1=C(C#N)NC(C)=C(C(=O)OC(C)C)C1c1cccc([N+](=O)[O-])c1` (stereo not drawn) is “inactive”.
The same measure, in the same setting: the entry for `CC(C)c1nc(N(C)S(C)(=O)=O)nc(-c2ccc(F)cc2)c1/C=C/C(O)CC(O)CC(=O)O` (stereo not drawn) is “inactive”; for `CCC[C@@H]1C[C@@H](C(=O)N[C@@H]([C@H]2O[C@H](SC)[C@H](O)[C@@H](O)[C@H]2O)[C@H](C)Cl)N(C)C1` it is “inactive”; for `CO[C@H]1C=CO[C@@]2(C)Oc3c(C)c(O)c4c(O)c(c5c(nc6cc(C)ccn65)c4c3C2=O)NC(=O)/C(C)=C\C=C[C@H](C)[C@H](O)[C@@H](C)[C@@H](O)[C@@H](C)[C@H](OC(C)=O)[C@@H]1C` it is “inactive”.
Same read-out and setting: the entry for `N[C@H](CC(=O)O)C(=O)O` is “inactive”.
For `CN[C@@H]1[C@@H](O)[C@@H](O[C@@H]2[C@@H](O)[C@H](O[C@H]3O[C@H](CN)[C@@H](O)[C@H](O)[C@H]3O)[C@@H](N)C[C@H]2NC(=O)C(O)CN)OC[C@]1(C)O` (stereo partly drawn), the Potency entry is “inactive”.
The same measure, in the same setting: with `CCOC(=O)C1=C[C@@H](OC(CC)CC)[C@H](NC(C)=O)[C@@H](N)C1` the entry was “inactive”.
Same read-out and setting: the entry for `CC[N+](C)(C)Cc1ccccc1Br` is “inactive”; for `CCCCCCOc1ccc(C(=N)N(CCCC)CCCC)c2ccccc12` it is “inactive”.
On the same count and under the same terms, with `CCc1ccc(S(=O)(=O)O)cc1` the entry was “inactive”; with `CC(C)C(=O)OCC(=O)[C@@]12O[C@H](C3CCCCC3)O[C@@H]1C[C@H]1[C@@H]3CCC4=CC(=O)C=C[C@]4(C)[C@H]3[C@@H](O)C[C@@]12C`, “inactive”.
Turning to `C[C@]12CCC(=O)C=C1CC[C@@H]1[C@@H]2[C@@H](O)C[C@@]2(C)[C@H]1CC[C@]2(O)C(=O)COP(=O)(O)O`, the Potency entry is “inactive”.
The same measure, in the same setting: the entry for `COC(=O)[C@H]1[C@H]2C[C@@H]3c4[nH]c5ccccc5c4CCN3C[C@H]2C[C@@H](OC(=O)c2cc(OC)c(OC)c(OC)c2)[C@@H]1OC` is “inactive”.
As to `CCC(=O)OCC(=O)[C@@]1(OC(=O)CC)[C@H](C)C[C@H]2[C@H]3[C@H]([C@@H](O)C[C@@]21C)[C@@]1(C)C=CC(=O)C=C1C[C@H]3Cl`, the Potency entry was “inactive”.
